Out of some 340,000 compounds screened, about 6,900 (2%) were called active. Rule as the data show it: active = inhibition above about 30%; inactive = below that, where a call was filed. Shown is part of a subset that was picked to be rich in actives.
These molecules were tested against D(2) dopamine receptor (Homo sapiens) (UniProt P14416) (assay: HTS Assay for Allosteric Antagonists of the Human D2 Dopamine Receptor: Primary Screen for Antagonists). Settings: HEK293 TREx D2 cells, calcium flux, dopamine EC80; at 10 µM; hits give high values.
D(2) dopamine receptor (Homo sapiens), sequence (P14416 whole entry, looked up): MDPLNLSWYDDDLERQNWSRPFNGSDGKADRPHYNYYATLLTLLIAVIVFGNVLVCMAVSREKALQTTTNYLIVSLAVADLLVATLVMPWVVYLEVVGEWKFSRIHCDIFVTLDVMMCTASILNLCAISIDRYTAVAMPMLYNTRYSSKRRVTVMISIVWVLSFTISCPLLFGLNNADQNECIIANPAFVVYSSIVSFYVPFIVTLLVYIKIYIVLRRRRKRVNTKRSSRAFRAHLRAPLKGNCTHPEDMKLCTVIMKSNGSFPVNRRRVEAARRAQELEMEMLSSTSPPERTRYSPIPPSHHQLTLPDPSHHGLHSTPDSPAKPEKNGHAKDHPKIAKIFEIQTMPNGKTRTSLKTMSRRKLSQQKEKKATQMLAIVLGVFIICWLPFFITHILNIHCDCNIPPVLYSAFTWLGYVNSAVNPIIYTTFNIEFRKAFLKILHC
Method in brief: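 Tetracycline-induced HEK293 TREx cells expressing D2 receptor forced-coupled to calcium signalling, loaded with no-wash calcium dye. Compounds added and calcium flux read 180 s, then dopamine added at EC80 and read a further 180 s.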
Also: 0% is about no effect.

SMILES | inhibition
Cc1ccc(Cl)c(OCC(=O)N2CCc3ccccc3C2)c1 | 2.48% (inactive)
CN(Cc1ccccc1)c1nc2c(c(=O)[nH]c(=O)n2C)n1CCSc1nc2ccccc2[nH]1 | 29.2% (inactive)
CCN1CCN(c2nc(Nc3cccc(F)c3)nc(N)c2[N+](=O)[O-])CC1 | 73.4% (active)
CC(C)CCN1CCN(C/C=C/c2ccco2)CC1CCO (configuration not stated) | -9.65% (inactive)
COc1cc(F)c(C2=CC(=O)CC(C)(C)C2)cc1F | -9.82% (inactive)
CC(C)CNC(=O)c1cc(-c2ccc(Br)cc2)on1 | -7.31% (inactive)
Cc1c(NC(=O)CN2C(=O)C(=O)N(Cc3ccccc3)C2=O)c(=O)n(-c2ccccc2)n1C | -13.5% (inactive)
OC(COc1cccc2ccccc12)CN1CCN(c2ccccn2)CC1 (configuration not stated) | 75.1% (active)
Cc1cc(C)cc(-c2nnc(SCC(=O)NC3CC3)o2)c1 | 5.88% (inactive)
CCCCN1C(=O)C(=O)N(CC(=O)Nc2cccc(C(C)=O)c2)C1=O | 2.29% (inactive)
COc1cccc(OCCCN2CCCCCC2)c1 | -12.6% (inactive)
CCOC(=O)CNC(=O)CSc1nnc(COc2ccc(Cl)cc2)n1CC | 32.9% (active)
O=C(COC(=O)c1ncc(Cl)c(Cl)c1Cl)NCc1ccccc1 | 6.01% (inactive)
Cc1c(CN2CCCC(C(=O)c3cccc(Cl)c3)C2)c(=O)n(-c2ccccc2)n1C (configuration not stated) | -0.0762% (inactive)
CS(=O)(=O)N(CC(=O)N1CCCC1)Cc1ccccc1 | 47.1% (active)
COc1ccccc1/C=C/C(=O)OCC(=O)NC1CCCCCC1 | -12.9% (inactive)
O=C(O)c1ccc(Cn2c(=S)[nH]c3cc(Cl)ccc3c2=O)cc1 | -1.7% (inactive)
O=C1COc2ccc(C(=O)CSc3ccc(Br)cc3)cc2N1 | 11.8% (inactive)
O=C(COC(=O)CNC(=O)C1CCCCC1)Nc1cccc(F)c1 | -2.8% (inactive)
COc1cc(C(=O)Nc2ncccc2C)ccc1OCC(=O)N1CCOCC1 | -21.1% (inactive)
COc1ccc(NS(=O)(=O)c2cc(NC(=O)COc3ccccc3F)ccc2OC)cc1 | -11% (inactive)
CC(C)(C)SCCNC(=O)c1cccc([N+](=O)[O-])c1 | 7.44% (inactive)
CCN1CCN(C(=O)N[C@@H](C(=O)N[C@@H]2C(=O)N3C(C(=O)O)=C(CSc4nnnn4C)CS[C@H]23)c2ccc(O)cc2)C(=O)C1=O | -6.07% (inactive)
CNC(=O)NC(=O)C(C)N1CCN(C/C=C/c2ccccc2)CC1 (configuration not stated) | 33.5% (active)
COc1ccc(CNC(=O)COC(=O)c2c(C)nn(-c3ccccc3)c2C)cc1OC | 5.14% (inactive)

SMILES | inhibition
CCNS(=O)(=O)c1ccc(NC(=O)Nc2cccc(C(F)(F)F)c2)cc1 | 38.4% (active)
Cc1cc(C)n2nc(C(=O)OCC(=O)N(C)CC(=O)Nc3ccc(F)cc3)nc2n1 | 7.08% (inactive)
CCOC(=O)[C@H]1[C@H]2COc3ccc(Cl)cc3[C@@H]2N2C(=O)c3cc(C)ccc3NC(=O)[C@@]12C | -4.21% (inactive)
COc1ccccc1CC(=O)NCCc1c[nH]c2ccccc12 | -11.6% (inactive)
CNC(=O)C1CC(=O)N(c2ccc(OCC(=O)Nc3ccccc3C)cc2)C1 (configuration not stated) | 12.9% (inactive)
C[C@H](NC(=O)c1ccccc1Cl)C(=O)OCC(=O)N1CCN(c2ccccc2)CC1 | 8.27% (inactive)
CN(C)S(=O)(=O)c1ccc(Cl)c(NC(=O)COC(=O)CC(NC(N)=O)c2ccc(Cl)cc2)c1 (configuration not stated) | 8.54% (inactive)
CC(C)[C@@H](NC(=O)OC(C)(C)C)C(=O)NCC1CCC(C(=O)N[C@@H](Cc2ccccc2)C(=O)O)CC1 (some centres not stated) | 31.8% (active)
O=C(c1ccco1)N1CCN(CCOc2ccccc2)CC1 | 61.7% (active)
CCN(CC)S(=O)(=O)c1ccc(OC)c(NC(=O)CCc2c(C)noc2C)c1 | 5.64% (inactive)
Cc1ccc(NC(=O)Nc2cc(-c3ccccc3)nn2C)cc1Cl | -13.2% (inactive)
COc1cccc(NC(=O)CN(C)C(=O)c2cc(C3CC3)nn2-c2ccccc2)c1 | -0.486% (inactive)
O=C(N[C@@H](Cc1ccccc1)C(=O)OCc1ccccc1)c1nc[nH]c1C(=O)NC1CCNCC1 | 76.1% (active)
O=C(CNC(=O)C1COc2ccccc2O1)N/N=C/c1cc(Br)c(O)c(Br)c1 (configuration not stated) | 7.94% (inactive)
O=C(CN1CCN(c2cccc(Cl)c2)CC1)Nc1ccc(S(=O)(=O)N2CCOCC2)cc1 | 30.5% (active)
COc1ccc(NC(=S)Nc2ccccc2Cl)cn1 | 40.5% (active)
COc1ccc(Cl)cc1NC(=O)NC(C)C(C)(C)C (configuration not stated) | 34.2% (active)
COc1cccc(C2=CC(=O)C[C@H](c3ccc(F)cc3)C2)c1OC | 2.64% (inactive)
CNS(=O)(=O)c1ccc(C(=O)NCC(=O)NCCc2ccc3c(c2)OCCO3)cc1 | -17.4% (inactive)
O=C(NC1CCCCC1)N1CCc2[nH]c3ccccc3c2C1 | -14.3% (inactive)
O=C(CSc1cccc[n+]1[O-])c1ccc(Cl)cc1 | 11.7% (inactive)
CCCCCCSc1ccc([C@@H]2[C@@H]3C(=O)N(CC)C(=O)[C@@H]3[C@]3(C(=O)OC)CCCCN23)cc1OC | 6.12% (inactive)
O=C(C(Cl)Cl)N1CCN(c2ccccn2)CC1 | 1.9% (inactive)
NS(=O)(=O)c1ccc(CNC(=O)c2cccc(S(=O)(=O)N3CCc4ccccc43)c2)cc1 | 41% (active)
Cc1cc(C)cc(OCC(=O)Nc2ccc(N3CCOCC3)cc2N2CCOCC2)c1 | -19.7% (inactive)

SMILES | inhibition
CC1CCCC(NC(=O)c2cc(-c3ccncc3)nc3ccccc23)C1C (configuration not stated) | -1.15% (inactive)
COc1ccc(N2CCN(C(=O)CCNC(=O)c3ccc(Br)cc3)CC2)cc1 | -5.34% (inactive)
CC(NC(=O)c1ccccc1SCC(=O)N1CCCC1)c1ccccc1 (configuration not stated) | 5.13% (inactive)
Cc1noc(C)c1COc1ccccc1C(=O)N(C)CC(=O)Nc1cccc(F)c1 | 6.3% (inactive)
COc1cccc(CNC(=O)C(=O)NCCC2CCCCN2S(=O)(=O)c2ccc(C)cc2)c1 (configuration not stated) | -3.22% (inactive)
Cc1occc1-c1nnc(SCC(=O)NC2CCCCC2)o1 | 6.65% (inactive)
Cc1ccc(C(C)C)cc1OCCN1CCCC1 | -14.6% (inactive)
COc1cccc(C(=O)OCC(=O)c2[nH]c(C)c(C(C)=O)c2C)c1 | 8.22% (inactive)
Oc1c(CN2CCN(c3ccc(F)cc3)CC2)cc(Cl)c2cccnc12 | 49.1% (active)
CCN(CC(=O)Nc1c(F)cccc1F)C(=O)c1ccc(Sc2nncn2C)c([N+](=O)[O-])c1 | -7.81% (inactive)
O=C1C=C(c2cccc(Cl)c2O)C[C@@H](c2ccc(F)cc2)C1 | 6% (inactive)
CCCC(=O)OCC(=O)Nc1cc(Cl)ccc1[N+](=O)[O-] | -3.56% (inactive)
CCCCn1nc(C(=O)Nc2cccc(C(=O)NC3CC3)c2)c2ccccc2c1=O | -27.4% (inactive)
Cc1cc(C(=O)NC2CC(C)(C)Cc3c2cnn3-c2ccccc2)n[nH]1 (configuration not stated) | -16% (inactive)
Cc1cc(NC(=O)c2cnn3cccnc23)n(-c2ccccc2)n1 | 5.9% (inactive)
Fc1ccc(N2CCN(Cc3cnc(Oc4ccc(Br)cc4)s3)CC2)cc1 | 14.3% (inactive)
CC1CN(C2CCN(C(=O)COc3ccccc3)CC2)CC(C)O1 (configuration not stated) | -12.1% (inactive)
Cc1ccc(-c2c[n+](CC(=O)Nc3ccccc3)c3n2CCC3)cc1 | 7.8% (inactive)
O=C(COC(=O)CCCN1C(=O)c2cccc3cccc(c23)C1=O)NC1CCS(=O)(=O)C1 (configuration not stated) | 1.37% (inactive)
Cc1ccc(S(=O)(=O)N2CCCCC2)cc1C(=O)N1CCN(CCO)CC1 | -6.17% (inactive)
Cc1nc2ccccc2c(=O)n1NC(=O)c1ccccc1 | -7.6% (inactive)
CCCC(C)NC(=O)C1CCN(C(=O)C2CC(=O)N(c3ccc(C)cc3)C2)CC1 (configuration not stated) | 33% (active)
Cc1ccccc1NC(=O)Cc1nc(COC(=O)c2cccnc2Cl)cs1 | 6.55% (inactive)
Cc1ccc(C(=O)OC(C)CN2CCOCC2)cc1 (configuration not stated) | 12.8% (inactive)
Cc1csc(=O)n1CCC(=O)OCC(=O)NNC(=O)c1ccc(Br)cc1 | -9.52% (inactive)

SMILES | inhibition
CC1(C)OC(=O)N2CCc3ccccc3C21C (configuration not stated) | 40.5% (active)
CCOC(=O)c1cc(-c2ccccc2C)n(Cc2cc(C)no2)n1 | 9.49% (inactive)
COc1ccc(CCNCc2c(-c3ccccc3)n(C)c3ccccc23)cc1 | 45.6% (active)
O=C(CN1CCN(c2ccc(Cl)cc2)CC1)c1ccccc1 | 22.1% (inactive)
CC(NC(=O)c1ccc(S(=O)(=O)Nc2ccccc2)cc1)c1ccc(S(N)(=O)=O)cc1 (configuration not stated) | 11.4% (inactive)
O=C(CCNC(=O)c1ccccc1Cl)NCc1ccco1 | -26.5% (inactive)
Cc1ccc(S(=O)(=O)N(C)C)cc1NC(=O)C(C)OC(=O)c1ccc2ccccc2n1 (configuration not stated) | 5.2% (inactive)
COc1cc(C)c(C)cc1S(=O)(=O)N1CCCc2ccccc21 | -2.59% (inactive)
Cc1c(CN2CCC(C)CC2)c(=O)n(-c2ccccc2)n1C | -7.69% (inactive)
CCN(c1ccccc1)S(=O)(=O)c1cc(C(=O)NCc2ccccn2)ccc1C | -6.91% (inactive)
COc1ccccc1CNS(=O)(=O)c1cc(C(=O)NCc2ccccn2)c(Cl)cc1Cl | -2.76% (inactive)
COCCNc1nnc(SCC(=O)NNC(=O)c2ccco2)s1 | -27.3% (inactive)
CN(CC(=O)NC1CCN(Cc2ccccc2)CC1)S(=O)(=O)c1ccc(Cl)s1 | 68.5% (active)
Cc1nc(SCC(=O)NC2CCCCC2C)c(C#N)c(C)c1C (configuration not stated) | -2.83% (inactive)
CCCn1c(N)c(C(=O)CSc2nc3ccccc3c(=O)n2-c2ccc(OC)cc2)c(=O)[nH]c1=O | 33.2% (active)
COc1ccc(S(=O)(=O)N(CC(=O)N/N=C/c2ccccc2C(=O)O)c2ccccc2OC)cc1 | 1.95% (inactive)
O=C(CC1(O)C(=O)N(CN2CCOCC2)c2ccccc21)c1ccccc1 (configuration not stated) | 30.3% (active)
N/C(=N\OC(=O)/C=C/c1ccccc1)c1ccc(Br)cc1 | -2.34% (inactive)
OCCC1CN(Cc2cnc(-c3ccccc3)s2)CCN1CCc1ccccc1 (configuration not stated) | -6.7% (inactive)
CC1CCN(CC(O)COc2ccc(C(=O)c3ccccc3)cc2)CC1 (configuration not stated) | 2.36% (inactive)
O=C(CCCN1C(=O)/C(=C\c2ccccc2)SC1=S)Nc1ccccc1O | -8.37% (inactive)
Cc1cc(OCCCN2CCN(Cc3ccccc3)CC2)ccc1[N+](=O)[O-] | -14.3% (inactive)
